# Residue numbers refer to the chain shown, from its start.
# Tests used:
# Assay in all cases: PBM; 200 nM protein, PBS
# Conditions in all cases: dsDNA, one strand shown
# HESX1 [1] = molecular target: HESX1 (Homo sapiens, UniProt Q9UBX0 95-180, F115L)
# SHOX = SHOX (Homo sapiens, UniProt O15266 103-189, R173C)
# SIX6 [2] = molecular target: T1, SIX6 (Homo sapiens, UniProt O95475 114-200, L167I)
# T1 sequence: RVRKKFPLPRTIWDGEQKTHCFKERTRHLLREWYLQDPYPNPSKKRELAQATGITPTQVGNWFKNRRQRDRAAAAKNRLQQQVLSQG
# SIX6 [3] = molecular target: T2, SIX6 (Homo sapiens, UniProt O95475 114-200, L143V)
# T2 sequence: T1 sequence with L30V, I54L
# SIX6 [4] = molecular target: T3, SIX6 (Homo sapiens, UniProt O95475 114-200, T165P)
# T3 sequence: T1 sequence with T52P, I54L
# SIX6 [5] = molecular target: T4, SIX6 (Homo sapiens, UniProt O95475 114-200, L167M)
# T4 sequence: T1 sequence with I54M
# SIX6 [6] = molecular target: T5, SIX6 (Homo sapiens, UniProt O95475 114-200, L143M)
# T5 sequence: T1 sequence with L30M, I54L
# SIX6 [7] = molecular target: T6, SIX6 (Homo sapiens, UniProt O95475 114-200, L143I)
# T6 sequence: T1 sequence with L30I, I54L
# SIX6 [8] = molecular target: T7, SIX6 (Homo sapiens, UniProt O95475 114-200, T165G)
# T7 sequence: T1 sequence with T52G, I54L
# SIX6 [9] = molecular target: T8, SIX6 (Homo sapiens, UniProt O95475 114-200, T139Q)
# T8 sequence: T1 sequence with T26Q, I54L
# SIX6 [10] = molecular target: T9, SIX6 (Homo sapiens, UniProt O95475 114-200, L167V)
# T9 sequence: T1 sequence with I54V
# SIX6 [11] = molecular target: T10, SIX6 (Homo sapiens, UniProt O95475 114-200, T165I)
# T10 sequence: T1 sequence with T52I, I54L
# NKX2-6 [12] = molecular target: T11, NKX2-6 (Homo sapiens, UniProt A6NCS4 118-204)
# T11 sequence: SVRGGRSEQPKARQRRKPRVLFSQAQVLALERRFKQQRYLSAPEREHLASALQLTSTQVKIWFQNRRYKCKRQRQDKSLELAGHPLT
# HESX1 [13] = molecular target: HESX1 (Homo sapiens, UniProt Q9UBX0 95-180, R109Q)
# Sequence of HESX1 (Homo sapiens, UniProt Q9UBX0 95-180, R109Q) (Q9UBX0 95-180 R109Q): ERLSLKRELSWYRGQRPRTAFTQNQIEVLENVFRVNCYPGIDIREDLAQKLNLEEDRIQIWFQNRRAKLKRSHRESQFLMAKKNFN
# NKX2-6 [14] = molecular target: T12, NKX2-6 (Homo sapiens, UniProt A6NCS4 118-204, F151L)
# T12 sequence: T11 sequence with F34L
# Sequence of HESX1 (Homo sapiens, UniProt Q9UBX0 95-180, F115L) (Q9UBX0 95-180 F115L): as the sequence (Q9UBX0 95-180 R109Q) above, with Q15R, F21L counted along it
# Sequence of SHOX (O15266 103-189 R173C): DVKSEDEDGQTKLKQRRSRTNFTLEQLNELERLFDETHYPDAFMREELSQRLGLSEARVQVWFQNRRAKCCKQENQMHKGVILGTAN
sequence,measurement,setting,value
ATTATTAA,binding signal,HESX1 [1],"7.79 upbm affinity estimate (log intensity, higher = more binding, comparable within an allelic series)"
TATTAATA,binding signal,HESX1 [1],"8.46 upbm affinity estimate (log intensity, higher = more binding, comparable within an allelic series)"
ACTCATTA,binding signal,SHOX,"9.29 upbm affinity estimate (log intensity, higher = more binding, comparable within an allelic series)"
GGCCCCCC,binding signal,SIX6 [2],"8.65 upbm affinity estimate (log intensity, higher = more binding, comparable within an allelic series)"
same,binding signal,SIX6 [3],"8.57 upbm affinity estimate (log intensity, higher = more binding, comparable within an allelic series)"
same,binding signal,SIX6 [4],"8.56 upbm affinity estimate (log intensity, higher = more binding, comparable within an allelic series)"
same,binding signal,SIX6 [5],"8.73 upbm affinity estimate (log intensity, higher = more binding, comparable within an allelic series)"
same,binding signal,SIX6 [6],"8.77 upbm affinity estimate (log intensity, higher = more binding, comparable within an allelic series)"
same,binding signal,SIX6 [7],"8.57 upbm affinity estimate (log intensity, higher = more binding, comparable within an allelic series)"
same,binding signal,SIX6 [8],"8.61 upbm affinity estimate (log intensity, higher = more binding, comparable within an allelic series)"
same,binding signal,SIX6 [9],"8.85 upbm affinity estimate (log intensity, higher = more binding, comparable within an allelic series)"
same,binding signal,SIX6 [10],"8.56 upbm affinity estimate (log intensity, higher = more binding, comparable within an allelic series)"
same,binding signal,SIX6 [11],"8.78 upbm affinity estimate (log intensity, higher = more binding, comparable within an allelic series)"
GCGCAGCC,binding signal,SIX6 [2],"8.75 upbm affinity estimate (log intensity, higher = more binding, comparable within an allelic series)"
same,binding signal,SIX6 [3],"8.82 upbm affinity estimate (log intensity, higher = more binding, comparable within an allelic series)"
same,binding signal,SIX6 [4],"8.87 upbm affinity estimate (log intensity, higher = more binding, comparable within an allelic series)"
same,binding signal,SIX6 [5],"8.77 upbm affinity estimate (log intensity, higher = more binding, comparable within an allelic series)"
same,binding signal,SIX6 [6],"8.72 upbm affinity estimate (log intensity, higher = more binding, comparable within an allelic series)"
same,binding signal,SIX6 [7],"8.74 upbm affinity estimate (log intensity, higher = more binding, comparable within an allelic series)"
same,binding signal,SIX6 [8],"8.7 upbm affinity estimate (log intensity, higher = more binding, comparable within an allelic series)"
same,binding signal,SIX6 [9],"8.82 upbm affinity estimate (log intensity, higher = more binding, comparable within an allelic series)"
same,binding signal,SIX6 [10],"8.72 upbm affinity estimate (log intensity, higher = more binding, comparable within an allelic series)"
same,binding signal,SIX6 [11],"8.7 upbm affinity estimate (log intensity, higher = more binding, comparable within an allelic series)"
CTAATGAC,binding signal,NKX2-6 [12],"11.7 upbm affinity estimate (log intensity, higher = more binding, comparable within an allelic series)"
GCCGCTCC,binding signal,SIX6 [2],"9.16 upbm affinity estimate (log intensity, higher = more binding, comparable within an allelic series)"
same,binding signal,SIX6 [3],"8.94 upbm affinity estimate (log intensity, higher = more binding, comparable within an allelic series)"
same,binding signal,SIX6 [4],"8.87 upbm affinity estimate (log intensity, higher = more binding, comparable within an allelic series)"
same,binding signal,SIX6 [5],"9.07 upbm affinity estimate (log intensity, higher = more binding, comparable within an allelic series)"
same,binding signal,SIX6 [6],"9.12 upbm affinity estimate (log intensity, higher = more binding, comparable within an allelic series)"
same,binding signal,SIX6 [7],"8.99 upbm affinity estimate (log intensity, higher = more binding, comparable within an allelic series)"
same,binding signal,SIX6 [8],"9.14 upbm affinity estimate (log intensity, higher = more binding, comparable within an allelic series)"
same,binding signal,SIX6 [9],"9.17 upbm affinity estimate (log intensity, higher = more binding, comparable within an allelic series)"
same,binding signal,SIX6 [10],"9.06 upbm affinity estimate (log intensity, higher = more binding, comparable within an allelic series)"
same,binding signal,SIX6 [11],"9.09 upbm affinity estimate (log intensity, higher = more binding, comparable within an allelic series)"
ATTAATCA,binding signal,HESX1 [13],"8.96 upbm affinity estimate (log intensity, higher = more binding, comparable within an allelic series)"
CAGGCACG,binding signal,NKX2-6 [12],"9.31 upbm affinity estimate (log intensity, higher = more binding, comparable within an allelic series)"
same,binding signal,NKX2-6 [14],"9.26 upbm affinity estimate (log intensity, higher = more binding, comparable within an allelic series)"

# Source: article PMC11006913
